Among the data in PubChem BioAssay (NCI) are growth values, retold here.

Some test systems named below: DU-145 prostate; K-562 leukemia; MALME-3M melanoma; MDA-MB-231 breast; RXF 393 renal; SF-268 CNS; SF-295 CNS; SF-539 CNS; UACC-257 melanoma; M14 melanoma.
Common to all, as to assay: NCI-60 one-dose screen, 48 h (100 = growth as untreated, 0 = no growth, -100 = all killed)
Holding throughout (conditions): 10 µM unless noted

The panel holds about 83,000 compounds, 20% with a hit somewhere; the sample as a whole holds those more often.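 The test compound was applied at a single concentration to cells in 96-well plates for 48 hours, and percent growth was recorded.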 Unmarked numbers belong to inactive results. The source made the active and inactive calls. The calls were made as follows: active = growth percent below 10; inactive = the rest.

For `CCn1c2ccccc2c2cc(C(=O)c3ccc(C)c4ccccc34)ccc21`, the growth is 17.9% in the assay on DU-145 prostate; 4.51% (active) in the assay with K-562 leukemia; 74.4% with MALME-3M melanoma; 26.4% in the assay with MDA-MB-231 breast; 15% in the assay on RXF 393 renal; 19.8% in the assay on SF-268 CNS. The growth in the assay on SF-295 CNS is 11.6%; in the assay on SF-539 CNS, -5.79% (active); in the assay on UACC-257 melanoma it was 36.9%; in the assay on M14 melanoma, 2.37% (active).

Turning to `Clc1cccc(Cl)c1Cl`, the growth with DU-145 prostate is 101%; with K-562 leukemia, 84.9%; in the assay on MALME-3M melanoma, 103%; in the assay on MDA-MB-231 breast, 117%; in the assay with RXF 393 renal, 122%; in the assay with SF-268 CNS, 97.5%. Moreover, the growth in the assay on SF-295 CNS was 95.1%; with SF-539 CNS it was 100%; with UACC-257 melanoma, 86.6%; in the assay on M14 melanoma, 94.7%.

Turning to `COc1ccc(N(CC(=O)NCCC[Te]c2ccccc2)C(=O)CNC(=O)OC(C)(C)C)cc1`, the growth was 48.9% with DU-145 prostate; 97% with K-562 leukemia; 137% in the assay on MALME-3M melanoma; 1.63% (active) with MDA-MB-231 breast; 114% in the assay on RXF 393 renal; 24.2% in the assay with SF-268 CNS. Also, the growth is -10.8% (active) in the assay on SF-295 CNS, -9.65% (active) in the assay with SF-539 CNS, 109% with UACC-257 melanoma and 9.09% (active) in the assay with M14 melanoma.

On to `COC(=O)[C@H](Cc1ccccc1)NNC(=O)c1csc([C@@H](C[C@H](C(C)C)N(C)C(=O)[C@@H](NC(=O)[C@H]2CCCCN2C)C2CC2)OC(C)=O)n1`, for which the growth with DU-145 prostate is 6.55% (active); in the assay on K-562 leukemia it was 1.75% (active); with MALME-3M melanoma, 71%; in the assay on MDA-MB-231 breast it was 3.27% (active); in the assay on RXF 393 renal, 76.4%; in the assay on SF-268 CNS, 22.5%. Besides, the growth is -5.26% (active) in the assay on SF-295 CNS, -15.4% (active) in the assay with SF-539 CNS, 58% in the assay on UACC-257 melanoma and 2.43% (active) in the assay with M14 melanoma.

For the compound `Cc1c(O)c(CN(CCCl)CCCl)cc(CN(CCCl)CCCl)c1O`, the growth in the assay on DU-145 prostate was 107%; in the assay with K-562 leukemia, 103%; in the assay with MALME-3M melanoma, 93.1%; in the assay with MDA-MB-231 breast, 93.5%; in the assay on RXF 393 renal, 97.6%; in the assay on SF-268 CNS it was 88.4%. Besides, the growth was 93.9% with SF-295 CNS, 82.5% in the assay with SF-539 CNS, 92.8% with UACC-257 melanoma and 92.4% in the assay with M14 melanoma.

Turning to `Oc1ccc2c3c1OC1[C@@H](O)CC[C@@]4(O)[C@@H](C2)N(CC2CCC2)CC[C@]314` (stereo not given in full), the growth is 113% in the assay on DU-145 prostate; 94.7% in the assay with K-562 leukemia; 92.5% in the assay with MALME-3M melanoma; 114% with MDA-MB-231 breast; 97.7% in the assay on RXF 393 renal; 105% with SF-268 CNS. Also, the growth in the assay with SF-295 CNS was 102%; with SF-539 CNS it was 103%; in the assay with UACC-257 melanoma, 97.6%; in the assay with M14 melanoma, 103%.

On to `CC12CC=CCC1CCC1C2CCC2(C)C(c3ccc(=O)oc3)CCC12O` (stereo not given), for which the growth in the assay on DU-145 prostate was -98% (active); with K-562 leukemia, 3.02% (active); in the assay on MALME-3M melanoma, -51.8% (active); in the assay with MDA-MB-231 breast, -4.41% (active); in the assay on RXF 393 renal, -46.5% (active); with SF-268 CNS, -62.2% (active). For the same compound, the growth is -36.7% (active) with SF-295 CNS, -93.7% (active) with SF-539 CNS, -52.8% (active) in the assay with UACC-257 melanoma and -28% (active) with M14 melanoma.

For `CCC(C)(C)[C@H](NC(=O)[C@H]1CCCCN1C)C(=O)N(C)[C@H](C[C@@H](OC(C)=O)c1nc(C(=O)N[C@@H](Cc2ccccc2)C[C@H](C)C(=O)O)cs1)C(C)C`, the growth in the assay on DU-145 prostate was 0.164% (active); with K-562 leukemia, 6.58% (active); in the assay with MALME-3M melanoma, 27.4%; with MDA-MB-231 breast it was 15.7%; with RXF 393 renal, 38.4%; in the assay on SF-268 CNS, 23.3%. The growth is -7.51% (active) with SF-295 CNS, -31% (active) in the assay on SF-539 CNS, 55.5% in the assay on UACC-257 melanoma and -19.3% (active) in the assay with M14 melanoma.

As to `CC[C@H](C)[C@H](NC(=O)N[C@@H](C)c1ccccc1)C(=O)N(C)[C@H](C[C@@H](OC(C)=O)c1nc(C(=O)N[C@@H](Cc2ccccc2)C[C@H](C)C(=O)OC)cs1)C(C)C`, the growth in the assay with DU-145 prostate is -4.64% (active); in the assay on K-562 leukemia, 14%; in the assay on MALME-3M melanoma, 44.9%; in the assay with MDA-MB-231 breast it was -6.65% (active); in the assay on RXF 393 renal, -8.76% (active); with SF-268 CNS, 22.2%. In addition, the growth was 5.49% (active) in the assay on SF-295 CNS, -27.6% (active) with SF-539 CNS, 75.3% in the assay on UACC-257 melanoma and -12.2% (active) in the assay on M14 melanoma.

Consider `C[C@]12CCc3sc(-c4ccccc4O)nc3C1=CC[C@@H]1[C@@H]2CC[C@]2(C)C(=O)CC[C@@H]12`, for which the growth was 107% in the assay on DU-145 prostate; 95.8% with K-562 leukemia; 102% in the assay on MALME-3M melanoma; 103% with MDA-MB-231 breast; 107% in the assay with RXF 393 renal; 100% with SF-268 CNS. Besides, the growth with SF-295 CNS is 100%; with SF-539 CNS, 105%; with UACC-257 melanoma it was 107%; with M14 melanoma, 106%.

As for `C[n+]1c(/C=C/c2ccc(N(CCCl)CCCl)cc2)sc2ccccc21`, the growth in the assay with DU-145 prostate was 45.2%; with K-562 leukemia, 15.3%; in the assay with MALME-3M melanoma, 54%; in the assay with MDA-MB-231 breast, 80.8%; in the assay with RXF 393 renal, 85.6%; in the assay with SF-268 CNS, 57.7%. For the same compound, the growth is 55.7% in the assay with SF-295 CNS, 45.4% in the assay with SF-539 CNS, 64.7% in the assay with UACC-257 melanoma and 64.7% with M14 melanoma.

On to `Cn1cc(C=O)c2nccnc21`, for which the growth in the assay on DU-145 prostate was 118%; with K-562 leukemia, 101%; in the assay on MALME-3M melanoma it was 106%; in the assay on MDA-MB-231 breast, 111%; in the assay on RXF 393 renal, 112%; in the assay with SF-268 CNS it was 123%. Besides, the growth in the assay with SF-295 CNS is 101%; in the assay on SF-539 CNS, 108%; in the assay on UACC-257 melanoma it was 102%; in the assay on M14 melanoma it was 120%.

As for `CC[C@H](C)[C@H](NC(=O)NC(C)(C)C)C(=O)N(C)[C@H](C[C@@H](OC(C)=O)c1nc(C(=O)N[C@@H](Cc2ccccc2)C[C@H](C)C(=O)OC)cs1)C(C)C`, the growth with DU-145 prostate is 1.97% (active); in the assay on K-562 leukemia, 7.43% (active); in the assay on MALME-3M melanoma it was 48.8%; in the assay on MDA-MB-231 breast it was 13%; in the assay on RXF 393 renal it was 32.6%; with SF-268 CNS, 21.8%. The growth in the assay on SF-295 CNS was 12.2%; in the assay on SF-539 CNS it was 2.57% (active); in the assay with UACC-257 melanoma it was 43.8%; in the assay on M14 melanoma it was 2.12% (active).
